Compound activity from PubChem BioAssay.
Hits are enriched below; roughly 6.9% of the tested compounds scored in any of these assays.
GRIN3A LBD mod – binders of NR3A ligand-binding domain, primary screen, biophysical, differential scanning fluorimetry, uHTS. Glutamate receptor ionotropic, NMDA 3A (GRIN3A) ligand-binding domain. NR3A LBD differential scanning fluorimetry, Tm shift; 0% = protein alone, 100% = glycine-bound protein. Tm shift relative to glycine control, % at 25 µM. 340,000 tested, 2.5% active;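 active means melting temperature shift of at least 10% of the positive control shift, at one fixed dose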
MPTP block – mitochondrial permeability transition pore inhibitors, primary screen, biochemical, isolated mouse mitochondria, absorbance; AID 602449, 2012; Ca2+ swelling absorbance, 30 min; 360,000 tested, 1.4% active; inhibition, % at 10 µM;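 active means inhibition of 50% or more, scaled per plate between neutral and stimulator controls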
Beta cell apopt – inhibitors of cytokine-induced beta cell apoptosis, primary screen, luminescence; INS-1E cytokine-induced death, ATP luminescence, 48 h; percent of positive-control rescue, neutral wells zero; 300,000 tested, 0.8% active; protection from apoptosis, % (concentration not given with the values);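 active means Every replicate reaches about 75%, or at least half do and their mean reaches it too, limit read from the data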;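 further: higher means more ATP so stronger rescue from cytokine killing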
SKKanGAS inh – S. pyogenes SKKanGAS growth inhibitors in kanamycin, primary screen, streptokinase expression inhibitor project, SKKanGAS strain, BacTiter-Glo luminescence; inhibition, % at 7.5 µM; AID 1662, 2009; 300,000 tested, 1.3% active; 6 h;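 active means mean replicate score, as percent of positive control median, at least 50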;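 further: strain carries kanamycin resistance gene driven by streptokinase promoter and grows in 40 µg/ml kanamycin; loss of luminescence reflects streptokinase promoter inhibition or plain growth inhibition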
CSC inhib – cancer stem cell viability inhibitors, primary screen, luminescence; cancer stem cell-like cells viability; inhibition, % at 7.5 µM; 300,000 tested, 1.1% active; in the data active means inhibition above about 75%; tested in HMLE shEcad cells
Mdm2-MdmX inh – inhibitors of human Mdm2-MdmX association, primary screen, cell-based, luminescence, split luciferase, SaOS-2, uHTS; inhibition, % at 8 µM; AID 485346, 2010; 330,000 tested, 3% active; SaOS-2 split-luciferase Mdm2/MdmX complementation;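 active means inhibition of at least 50% at 8 µM in the primary screen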
Target sequence (O15151 whole entry, looked up): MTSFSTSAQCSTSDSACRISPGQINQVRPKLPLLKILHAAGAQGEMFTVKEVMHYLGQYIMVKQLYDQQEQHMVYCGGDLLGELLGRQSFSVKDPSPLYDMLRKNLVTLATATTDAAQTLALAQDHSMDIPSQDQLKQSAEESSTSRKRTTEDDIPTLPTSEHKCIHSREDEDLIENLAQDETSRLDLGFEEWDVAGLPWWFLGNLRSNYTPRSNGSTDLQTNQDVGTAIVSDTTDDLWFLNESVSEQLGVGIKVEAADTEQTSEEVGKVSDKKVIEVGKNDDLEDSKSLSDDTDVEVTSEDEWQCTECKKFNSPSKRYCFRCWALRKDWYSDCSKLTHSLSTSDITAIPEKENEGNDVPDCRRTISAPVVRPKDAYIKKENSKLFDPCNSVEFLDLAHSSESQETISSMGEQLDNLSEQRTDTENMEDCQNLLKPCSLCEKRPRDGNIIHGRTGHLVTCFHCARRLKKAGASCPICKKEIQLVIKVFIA
Target sequence (Q00987 whole entry, looked up): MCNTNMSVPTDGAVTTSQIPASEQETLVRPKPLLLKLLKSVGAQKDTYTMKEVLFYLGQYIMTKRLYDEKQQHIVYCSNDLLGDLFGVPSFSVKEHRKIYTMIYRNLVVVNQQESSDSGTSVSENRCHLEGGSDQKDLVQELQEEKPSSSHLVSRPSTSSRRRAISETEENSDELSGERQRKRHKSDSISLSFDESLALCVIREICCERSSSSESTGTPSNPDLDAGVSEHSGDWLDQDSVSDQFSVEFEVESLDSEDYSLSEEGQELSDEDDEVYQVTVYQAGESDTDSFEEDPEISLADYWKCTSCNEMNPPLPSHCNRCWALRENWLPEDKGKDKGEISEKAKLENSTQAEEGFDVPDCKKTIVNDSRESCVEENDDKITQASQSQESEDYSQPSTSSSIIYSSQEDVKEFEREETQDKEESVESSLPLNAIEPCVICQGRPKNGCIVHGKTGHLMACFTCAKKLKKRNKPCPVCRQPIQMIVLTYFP
Mdm2 MdmX conf – Mdm2-MdmX complex disruptors, retested hits, confirmation, luminescence, single concentration | shares compounds with Mdm2-MdmX inh | Mdm2-MdmX binding, luminescent assay | inhibition, % at 8 µM | 10,000 tested, 55% active | AID 489028, 2010; in the data active means inhibition above about 40%
Full FLuc ctr – full-length luciferase signal inhibition, confirmation, counter-screen for Mdm2/MdmX interaction inhibitor project, cell-based, single concentration, SaOS-2; shares compounds with Mdm2-MdmX inh; SaOS-2 full-length luciferase counterscreen, luminescence; inhibition, % at 8 µM; 6,200 tested, 77% active;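 active means mean inhibition at 8 µM reaching about 37%, which flags the compound as non-specific, limit read from the data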;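 further: p53-null SaOS-2 cells with luciferase driven by a doxycycline-inducible promoter; compound on cells about two nights before reading with doxycycline added after day one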
A number is an active result; i = inactive; ? = inconclusive; nt = not tested or not shown.

SMILES	GRIN3A LBD mod	MPTP block	Beta cell apopt	SKKanGAS inh	CSC inhib	Mdm2-MdmX inh	Mdm2 MdmX conf	Full FLuc ctr
COC(=O)c1sccc1NC(=O)c1c(F)c(F)c(F)c(F)c1F	i	i	i	i	i	75	i	nt
CCN(CC)c1ccc2c(Cl)c(Br)c(=O)oc2c1	i	i	i	i	?	100	44	i
N#Cc1c(NC(=O)CSc2ncc(-c3ccccc3)n2CC2CCCO2)sc2c1CCCC2 (stereo not given)	i	i	i	i	nt	76	42	67
COc1ccc(Nc2ncnc3ccccc23)c(OC)c1	i	i	i	i	i	i	nt	nt
O=C1C2C3C=CC(C3=C(c3ccccc3)c3ccccc3)C2C(=O)N1Cc1ccccc1 (stereo not given)	i	i	i	i	i	79	i	nt
CC(=O)Nc1cccc(C(=O)/C=C/c2ccc(F)cc2)c1	i	i	i	i	i	73.0	i	nt
O=S(=O)(NCC1CCCO1)c1cnc(Cl)c(Br)c1 (stereo not given)	i	i	i	i	i	i	nt	nt
CCOC(=O)NC(NC(=S)Nc1ccccc1OC)C(Cl)(Cl)Cl (stereo not given)	i	i	nt	i	i	i	nt	nt
COc1ccc2[nH]c(C)c(CCNC(=S)Nc3cccc(C)c3)c2c1	i	i	nt	i	i	i	nt	nt
CN(C)CCCN1c2ccc(O)cc2Sc2ccc(Cl)cc21	nt	i	nt	nt	nt	nt	nt	nt
COc1ccc(/C=N\NC(=O)c2c(C)nc3ccc(Br)cn23)cc1	i	i	i	i	i	59	52	49
Cc1ccccc1NC(=O)Cc1nnc(NC(=O)Nc2ccccc2F)s1	i	i	i	i	i	77.4	i	nt
CCOC(=O)c1ccc(NCc2cccnc2)cc1	i	i	i	i	i	i	nt	nt
O=C(COC(=O)c1cc([N+](=O)[O-])ccc1N1CCOCC1)Nc1ccc(Cl)cn1	i	i	i	i	86	76	58	68
COc1ccc(CN(C)CCCn2ccc(NC(=O)OCc3ccccc3)nc2=O)cc1OC	nt	i	nt	nt	nt	nt	nt	nt
Oc1c(C(c2ccccc2Cl)N2CCCC2)ccc2cccnc12 (stereo not given)	i	i	92	76	i	69	63	i
Cc1ccc(-c2nn(-c3ccccc3)cc2NC(=O)CCl)cc1	i	i	i	i	i	65.9	i	nt
COc1ccc(S(=O)(=O)Nc2cc3c4c(c2)C(C)C(=O)N4CCC3)cc1OC (stereo not given)	nt	i	i	i	i	i	nt	nt
CCNc1nc(NC(C)CC)nc(Oc2ccc(OCC)nn2)n1 (stereo not given)	i	i	i	i	i	54.2	i	nt
CC(C)=CCCC1(C)C=Cc2c(c(C)cc3c2[nH]c2cc(O)ccc23)O1 (stereo not given)	19	i	nt	107	93	69	i	nt
Nc1cc(=O)[nH]c(=O)n1CCCc1ccccc1	i	i	i	i	i	nt	nt	nt
CCCNC(=O)COc1coc(CN2CCN(c3ccccc3F)CC2)cc1=O	i	i	i	i	i	i	nt	nt
O=Nc1c(-c2c(O)[nH]c3cc(Br)ccc23)[nH]c2ccccc12	i	i	i	95	103	99	i	nt
O=C1C(=C2SCCCS2)CC/C1=C\c1ccc(F)cc1	i	i	i	i	i	82	81	i
O=C(Cc1cccs1)NCCSc1c(-c2ccc(Cl)cc2)[nH]c2ccccc12	i	i	i	i	i	77	i	nt
SMILES	GRIN3A LBD mod	MPTP block	Beta cell apopt	SKKanGAS inh	CSC inhib	Mdm2-MdmX inh	Mdm2 MdmX conf	Full FLuc ctr
COc1ccc(NC(=O)CCNC(=O)c2ccc([N+](=O)[O-])cc2)cc1S(=O)(=O)N1CCCCC1	i	i	nt	nt	nt	i	nt	nt
COc1cccc(CSc2nc3ccccc3cc2C=O)c1	i	i	i	i	i	68.1	64.3	60.8
O=C(NC1C2CC3CC(C2)CC1C3)C1CC1 (stereo not given)	i	i	nt	i	i	i	nt	nt
COc1cc(/C=N/NC(=O)c2ccccn2)ccc1OC(=O)c1ccc(Br)cc1	i	i	i	i	i	i	nt	nt
CCCCn1c(N)c(N(CCOC)C(=O)CN(C)S(=O)(=O)c2ccc(C)cc2)c(=O)[nH]c1=O	i	i	i	i	i	i	nt	nt
CC1=NN(c2nc3ccccc3[nH]2)C(=O)C1Cc1ccccc1 (stereo not given)	i	i	98.9	88.9	100.2	84.7	81.2	36.3
CC1(C)CC(=O)C=C(C#CC2(O)CCCCC2)C1	nt	i	nt	nt	nt	nt	nt	nt
CCN(CC)c1ccc(-c2nn3c(-c4ccccc4OC)nnc3s2)cc1	i	i	i	55.9	93.4	76.3	65.2	73.0
COC(=O)Cc1ccc(NC(=O)c2ccc(C(C)(C)C)cc2)cc1	i	i	nt	i	i	66	55	i
COCCCn1c(SCC(=O)O)nc2cc(OC)c(OC)cc2c1=N	i	i	nt	i	i	i	nt	nt
COc1ccc(C2CC(O)(c3ccccc3)Oc3c(C)ccc(C)c32)cc1 (stereo not given)	i	i	i	89	nt	51	i	nt
COc1cccc(C(=O)N2CCC(CCC(=O)Nc3cccc(C)c3)CC2)c1	i	i	nt	i	i	i	nt	nt
COc1ccc(CN(CC(=O)NCc2ccccc2)C(=O)CCC(=O)Nc2nccs2)cc1	i	i	i	i	i	i	nt	nt
Cn1cnc(S(=O)(=O)N2CCN(C(c3ccccc3)c3ccccc3)CC2)c1	i	i	i	i	i	i	nt	nt
COC(=O)c1[nH]c2ccc(C)cc2c1NC(=O)NC1CCCCC1	i	i	i	i	i	i	nt	nt
Nc1c(N=Nc2cccc(Cl)c2)c(=O)[nH]n1-c1ccccc1	i	i	i	i	i	56	i	nt
Cc1sc2nc(C3CC3)nc(SCC(=O)N3CCCc4ccccc43)c2c1C	nt	nt	i	i	i	70.6	i	nt
Cc1ccc(C(OCC(C)(C)C[N+](C)(C)C)c2ccccc2)cc1 (stereo not given)	i	i	i	i	i	i	nt	nt
COC(=O)c1ccc(C)c(NC(=S)NCc2ccc(Cl)cc2)c1	i	i	i	i	i	i	nt	nt
CC(C)(O)C#Cc1ccc([C@@H]2C[C@H]3CN(c4ccccc4)C(=O)[C@]34CCCN24)s1	i	i	i	i	i	64	41	60
